Experimental data reported in PubChem BioAssay (Tox21).
Inconclusive results are not listed. Activity calls are given as the source filed them. Unless noted, calls come from the whole dose curve; as a rule, active = well fitted curve in the direction sought with a large enough effect in the repeat runs; inconclusive = weak or mixed curves; inactive = no such curve, though single readings can be large; an effect the other way counts as inactive or inconclusive.

How the values were obtained:
[1] = A CellTox Green Cytotoxicity Assay to monitor cytotoxicity in HepG2 cells - 8 hour (AID 1224890); note: nearly all actives have a fitted effect of over 45% in size
How it was run: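 Fluorescent DNA-binding dye, 600 HepG2 cells/well, 5 h preincubation then compound in DMSO; same plates read at 0–40 h, 37 C.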

[2] = qHTS assay to identify small molecule antagonists of the estrogen receptor alpha (ER-alpha) signaling pathway using the BG1 cell line in the presence of 0.1 nM 17-beta-estradiol - cell viability counter screen (AID 1259241); note: nearly all actives have a fitted effect of over 40% in size
How it was run: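 Measures cytotoxicity alongside the ER-alpha antagonist readout: VM7Luc4E2 cells, charcoal-stripped serum, 0.1 nM 17beta-estradiol final, 22 hr compound incubation at 37C, CellTiter-Fluor fluorescence.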

[3] = qHTS assay to identify small molecule antagonists of the androgen receptor (AR) signaling pathway using the MDA cell line in the presence of 0.5 nM R1881 - cell viability counter screen (AID 1259242); note: nearly all actives have a fitted effect of over 45% in size
How it was run: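 Human breast carcinoma MDA-kb2 cells, cultured without CO2, receive compounds alongside 0.5 nM (final) R1881 agonist. After 16 hr at 37C, viability is taken as live-cell protease signal.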

[4] = qHTS assay to identify small molecule HDAC inhibitors (AID 1259364);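 note: wild-type HCT-116 cells with endogenous class I/II HDAC activity; top concentration of the series differs between compounds; nearly all actives have a fitted effect of over 45% in size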
How it was run: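 After a 2 hr compound incubation (37C, 5% CO2), HCT-116 cells seeded at 1,500/well the day before received HDAC-Glo reagent; signal read as luminescence after 30 min at room temperature.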

[5] = qHTS assay to identify small molecule HDAC inhibitors - cell viability counter screen (AID 1259365); note: series mostly up to about 92 µM; nearly all actives have a fitted effect of over 50% in size
How it was run: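 Following a 2hr exposure of overnight-plated wild-type HCT-116 cells to DMSO-delivered compounds, CellTiter-Glo was added and luminescence recorded after 30min at room temperature.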

[6] = qHTS assay to identify small molecule agonists of the sonic hedgehog signaling (Shh) pathway - cell viability counter screen (AID 1259366); note: nearly all actives have a fitted effect of over 50% in size
How it was run: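 After a 4hr attachment at 37C, NIH/3T3 cells bearing an integrated Gli1-driven luciferase reporter were dosed with compounds. Treatment lasted 24hr, with the final hour including CellTiter-Fluor for a fluorescence viability measurement.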

[7] = qHTS assay to identify small molecule antagonists of the sonic hedgehog signaling (Shh) pathway - cell viability counter screen (AID 1259367); note: nearly all actives have a fitted effect of over 55% in size
How it was run: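 Viability was read by CellTiter-Fluor fluorescence in the same wells, reagent added 23 hr into compound treatment and incubated 1 hr at 37C. The 3T3 Gli1-Luc reporter cells (2,000/well) received conditioned medium after compound and ran 24 hr.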

[8] = target: Androgen receptor (Homo sapiens) (UniProt P10275); experiment: qHTS assay to identify small molecule antagonists of the androgen receptor (AR) signaling pathway using the MDA cell line in the presence of 0.5 nM R1881 (AID 1259243); note: nearly all actives have a fitted effect of over 50% in size
Chain of Androgen receptor (Homo sapiens) (P10275 whole entry, looked up): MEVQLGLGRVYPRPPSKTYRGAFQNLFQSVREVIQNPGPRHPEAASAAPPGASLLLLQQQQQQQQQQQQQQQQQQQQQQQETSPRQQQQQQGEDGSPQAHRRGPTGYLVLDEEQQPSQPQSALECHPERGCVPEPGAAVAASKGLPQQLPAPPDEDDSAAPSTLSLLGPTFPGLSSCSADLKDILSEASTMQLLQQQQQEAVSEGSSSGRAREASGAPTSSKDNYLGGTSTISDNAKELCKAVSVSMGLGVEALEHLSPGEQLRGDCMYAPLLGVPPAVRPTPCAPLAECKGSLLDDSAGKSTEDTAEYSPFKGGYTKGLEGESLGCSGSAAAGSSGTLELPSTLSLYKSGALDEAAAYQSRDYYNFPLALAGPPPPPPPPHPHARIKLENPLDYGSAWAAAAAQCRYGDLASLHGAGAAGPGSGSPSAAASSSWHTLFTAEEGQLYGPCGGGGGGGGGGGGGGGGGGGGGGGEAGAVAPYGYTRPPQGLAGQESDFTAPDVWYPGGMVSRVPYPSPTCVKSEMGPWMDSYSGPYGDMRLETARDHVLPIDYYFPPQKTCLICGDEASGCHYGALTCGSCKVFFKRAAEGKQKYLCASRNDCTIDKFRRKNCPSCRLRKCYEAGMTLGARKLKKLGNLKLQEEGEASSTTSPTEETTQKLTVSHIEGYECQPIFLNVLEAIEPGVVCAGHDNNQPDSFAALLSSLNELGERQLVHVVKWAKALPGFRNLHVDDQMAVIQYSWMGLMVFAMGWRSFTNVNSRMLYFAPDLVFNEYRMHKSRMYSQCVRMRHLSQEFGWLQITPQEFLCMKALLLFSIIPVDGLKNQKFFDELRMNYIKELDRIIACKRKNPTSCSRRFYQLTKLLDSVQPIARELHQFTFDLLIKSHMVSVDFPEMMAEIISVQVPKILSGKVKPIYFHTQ
How it was run: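 Cells: MDA-kb2 (MMTV-luc). Stimulus: 0.5 nM R1881. Time: 16 hr, 37C, no CO2. Detection: ONE-Glo luminescence after 30 min at RT.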

[9] = target: Estrogen receptor (Homo sapiens) (UniProt P03372); experiment: qHTS assay to identify small molecule antagonists of the estrogen receptor alpha (ER-alpha) signaling pathway using the BG1 cell line in the presence of 0.1 nM 17-beta-estradiol (AID 1259244); note: nearly all actives have a fitted effect of over 50% in size; note: potency is the fitted concentration of half-maximal effect
Chain of Estrogen receptor (Homo sapiens) (P03372 whole entry, looked up): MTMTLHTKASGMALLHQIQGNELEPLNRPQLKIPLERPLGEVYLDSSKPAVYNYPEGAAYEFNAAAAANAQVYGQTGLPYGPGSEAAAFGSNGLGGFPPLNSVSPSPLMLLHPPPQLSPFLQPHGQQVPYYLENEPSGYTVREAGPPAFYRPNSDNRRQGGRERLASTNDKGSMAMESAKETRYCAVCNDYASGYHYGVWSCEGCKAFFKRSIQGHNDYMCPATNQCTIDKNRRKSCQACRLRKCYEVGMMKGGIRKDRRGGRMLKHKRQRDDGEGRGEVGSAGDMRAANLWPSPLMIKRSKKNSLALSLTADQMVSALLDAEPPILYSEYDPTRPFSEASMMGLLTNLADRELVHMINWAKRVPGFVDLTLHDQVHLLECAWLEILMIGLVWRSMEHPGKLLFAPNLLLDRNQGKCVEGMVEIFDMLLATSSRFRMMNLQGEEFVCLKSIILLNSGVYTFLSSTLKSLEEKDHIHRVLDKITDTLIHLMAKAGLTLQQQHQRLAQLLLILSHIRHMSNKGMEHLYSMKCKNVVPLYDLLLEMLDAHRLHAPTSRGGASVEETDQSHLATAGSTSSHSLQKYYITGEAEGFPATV
How it was run: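 Seeding of stripped-serum-adapted VM7Luc4E2 cells, 24 h attachment, compound transfer, then 0.1 nM final 17beta-estradiol; after 22 h incubation, ONE-Glo reagent and luminescence reading.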

[10] = qHTS assay to identify small molecule phospholipidosis (PLD) inducers (AID 1259344; active = well fitted curve in the direction sought with a large enough effect; an effect the other way counts as inactive or inconclusive)
How it was run: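 Phospholipid accumulation was scored by imaging: fixed, Hoechst-counterstained HepG2 cells stained with LipidTOX Red after 24 h compound exposure at 37 C. Read-outs were pit count and pit intensity per well or per cell, with amiodarone and DMSO controls.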
% is set by controls: 0 for no effect and ±100 for the full control effect.

[O-][n+]1ccc(Cl)cc1
inactive: Potency [1] | Potency [2] | Potency [3] | Potency [4] | outcome [5] | Potency [6] | Potency [7]

Cc1c(N=C=O)cccc1N=C=O
inactive: Potency [1] | Potency [2] | Potency [8] | Potency [9] | Potency [4] | Potency [6] | Potency [7]

CCCC1CCOC(C)S1 (stereo not drawn)
inactive: Potency [1] | Potency [2] | Potency [8] | Potency [9] | Potency [4] | outcome [5] | Potency [6] | Potency [7]

C=CC(C)(O)CC/C=C(/C)CCC=C(C)C (stereo not drawn)
inactive: Potency [1] | Potency [2] | Potency [3] | Potency [4] | outcome [5] | Potency [6] | Potency [7]

O=C(O)c1ccc2c(c1)nc(C(=O)NC1CCN(C3CC3)CC1)n2Cc1cc(-c2ccc(Cl)s2)on1
inactive: cytotoxicity increase [1] 1.82% [at 15.8 µM] | activity change, negative = cytotoxicity [2] 3.2% [at 19 µM] | viability change, negative = cytotoxic [3] 1.29% [at 19 µM] | activity change, negative = inhibition [4] -4.76% [at 19 µM] | activity change, negative = cytotoxicity [5] 0.77% [at 19 µM] | viability change, negative = cytotoxic [6] 1.29% [at 19 µM] | viability change, negative = cytotoxic [7] 0.451% [at 19 µM]

FC1(F)C(F)(F)C(F)(F)C2(F)C(F)(C1(F)F)C(F)(F)C(F)(F)C1(F)C(F)(F)C(F)(F)C(F)(F)C(F)(F)C12F (stereo not drawn)
inactive: Potency [1] | Potency [2] | Potency [3] | Potency [4] | outcome [5] | Potency [6] | Potency [7]

O=S(=O)(O)c1cc(Cl)c(Cl)cc1Cl
inactive: Potency [1] | Potency [2] | Potency [8] | Potency [9] | Potency [4] | Potency [6] | Potency [7]

N#Cc1ccc(CC(=O)c2cccc(C(F)(F)F)c2)cc1
inactive: Potency [1] | Potency [2] | Potency [3] | Potency [4] | Potency [6] | Potency [7]

CCOC(=O)CC(O)(CC(=O)OCC)C(=O)OCC
inactive: Potency [1] | Potency [2] | Potency [3] | Potency [4] | Potency [6] | Potency [7]

CC(C)(C)c1ccc(CCC=O)cc1
inactive: Potency [1] | Potency [2] | Potency [9] | Potency [4] | Potency [6] | Potency [7]

O=C(c1ccc(Cl)cc1)c1ccc(Cl)cc1
inactive: Potency [1] | Potency [3] | Potency [8] | Potency [9] | Potency [4] | outcome [5] | Potency [6] | Potency [7]

O=C(O)COCC(=O)O
inactive: Potency [1] | Potency [2] | Potency [4] | outcome [5] | Potency [6]

C=C(C)C(=O)OCCCCCCCCCCOC(=O)C(=C)C
inactive: Potency [1] | Potency [2] | Potency [4] | outcome [5] | Potency [6] | Potency [7]

COc1ccc(/C(C)=C/C(=O)O)c(OC)c1
inactive: Potency [1] | Potency [2] | Potency [9] | Potency [4] | outcome [5] | Potency [6] | Potency [7]

CCCCCCCCCCCCN1CCOCC1
inactive: Potency [1] | Potency [2] | Potency [9] | Potency [4] | outcome [5] | Potency [6] | Potency [7]

CC(C)(C)N
inactive: Potency [1] | Potency [2] | Potency [9] | Potency [4] | outcome [5] | Potency [6] | Potency [7]

Cc1cccc(C)c1NC(=O)CN1CCCC1
inactive: Potency [1] | Potency [2] | Potency [10] | Potency [4] | outcome [5] | Potency [6] | Potency [7]

CC(CC(C#N)(c1ccccc1)C(C)C)N(C)C (stereo not drawn)
inactive: Potency [1] | Potency [3] | Potency [8] | Potency [9] | Potency [4] | outcome [5] | Potency [6] | Potency [7]

CCCCCO
inactive: Potency [1] | Potency [3] | Potency [9] | Potency [4] | outcome [5] | Potency [6] | Potency [7]

NCCOCCOCCN
inactive: Potency [1] | Potency [3] | Potency [8] | Potency [4] | outcome [5] | Potency [6] | Potency [7]

COc1cc(CNC(=O)CCCC/C=C/C(C)C)ccc1O
active: Potency [9] 59.5 µM
inactive: Potency [1] | Potency [3] | Potency [10] | Potency [4] | outcome [5] | Potency [6] | Potency [7]

CCCc1nc(C)c2c(=O)[nH]c(-c3cc(S(=O)(=O)N4CCN(CC)CC4)ccc3OCC)nn12
inactive: Potency [1] | Potency [3] | Potency [8] | Potency [10] | Potency [4] | outcome [5] | Potency [6] | Potency [7]

CCOc1ccc(NC(C)=O)cc1N
inactive: Potency [1] | Potency [3] | Potency [8] | Potency [9] | Potency [4] | Potency [6]

CCCCCCCCCCCCSCCOCCO
inactive: Potency [1] | Potency [2] | Potency [9] | Potency [10] | Potency [4] | outcome [5] | Potency [6] | Potency [7]

OCCCO
inactive: Potency [1] | Potency [3] | Potency [8] | Potency [9] | Potency [4] | outcome [5] | Potency [6] | Potency [7]

O=C(OC1C[C@H]2CC[C@@H](C1)[N+]21CCCC1)C(O)(c1ccccc1)c1ccccc1 (stereo partly drawn)
inactive: Potency [1] | Potency [3] | Potency [8] | Potency [10] | Potency [4] | outcome [5] | Potency [6] | Potency [7]
